Screens (PubChem BioAssay)
An excerpt weighted towards active compounds, which were near 2.3% of everything screened.
CHT block – inhibits the human high affinity choline transporter; Q9GZV3; CHT-expressing cells, membrane potential dye, choline response; stronger effect = lower value; B-score at 10 µM; hit rate 0.86% among 310,000; AID 488975;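 active means B-score over 3 SD under the library average, and starting fluorescence ratio not unusually high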;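 further: choline stimulus applied at its EC90 after an EC20 pre-addition; B-score computed on integrated fluorescence ratio after choline addition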
Target sequence (Q9GZV3 whole entry, looked up): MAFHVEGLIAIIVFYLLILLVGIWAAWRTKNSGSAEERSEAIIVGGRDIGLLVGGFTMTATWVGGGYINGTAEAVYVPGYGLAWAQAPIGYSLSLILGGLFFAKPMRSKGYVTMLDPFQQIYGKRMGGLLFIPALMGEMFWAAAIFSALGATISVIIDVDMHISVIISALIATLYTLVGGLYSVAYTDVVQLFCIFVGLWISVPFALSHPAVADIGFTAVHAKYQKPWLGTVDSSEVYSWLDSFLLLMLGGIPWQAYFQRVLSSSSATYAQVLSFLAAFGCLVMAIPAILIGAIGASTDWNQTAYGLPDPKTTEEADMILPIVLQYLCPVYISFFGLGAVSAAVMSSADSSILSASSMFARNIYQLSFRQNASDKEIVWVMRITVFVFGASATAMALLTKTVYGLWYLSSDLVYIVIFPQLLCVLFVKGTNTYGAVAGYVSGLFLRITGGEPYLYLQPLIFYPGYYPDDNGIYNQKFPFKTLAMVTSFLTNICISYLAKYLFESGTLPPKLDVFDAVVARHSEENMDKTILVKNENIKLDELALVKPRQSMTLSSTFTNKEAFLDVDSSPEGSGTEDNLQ
CHT PAM – human CHT allosteric activation; B-score at 10 µM; hit rate 0.49% among 310,000; Q9GZV3; CHT-expressing cells, membrane potential dye, choline EC20; stronger effect = higher value; LV-AA mutant CHT in HEK293 cells;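 active means initial fluorescence not abnormally high and integrated response B-score, plate-corrected, over 3 SD above library mean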
ANO1 activ – activators or potentiators of mouse TMEM16A chloride channel. HEK293 TMEM16A/YFP-H148Q/I152L, iodide quench fluorescence; stronger effect = lower value. Q8BHY3. hit rate 0.3% among 340,000. B-score at 10 µM;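 active means fluorescence-ratio B-score plate-corrected deviation score at least 3 library SD below zero, with starting fluorescence score within 5 deviations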;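 further: channel opened by trigger with iodide after compound preincubation; score built on the fluorescence ratio of max minus min over baseline; more negative score means more quench and so TMEM16A activation or potentiation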
ANO1 block – mouse TMEM16A channel inhibition, primary screen; normalized B-score (activity score, 25-100; higher = stronger inhibition) at 10 µM; Q8BHY3; HEK293 TMEM16A/YFP iodide influx fluorescence, ionomycin; hit rate 1.2% among 310,000;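 active means ratio plate-corrected score three or more library SD toward inhibition, starting fluorescence score within five deviations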;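 further: score derived from kinetic fluorescence span divided by baseline fluorescence per well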
TMEM16A reconf – re-confirmation of mouse TMEM16A chloride channel inhibitors; shares compounds with ANO1 block; hit rate 39% among 2,300; HEK293 TMEM16A/YFP-H148Q, iodide quench fluorescence; ionomycin added to raise cell calcium; AID 652189; inhibition, % at 10 µM;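 active means mean duplicate percent inhibition, scaled so buffer wells are 0 and the reference blocker 100, over three buffer SD above buffer mean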
HEK293 Ca mobil – calcium mobilization counter-screen hit for TMEM16A inhibitor series; shares compounds with ANO1 block; TMEM16A/YFP HEK293, Fluo4 calcium mobilization; calcium response (% of ionomycin), % at 10 µM; hit rate 2% among 2,300;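 active means duplicate-averaged calcium signal over 20% of the ionomycin maximum, relative to buffer baseline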;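 further: each well's signal is peak minus trough fluorescence divided by its pre-addition baseline; 0% = buffer wells and 100% = ionomycin wells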
YFP-HEK293 quench – counter-screen for TMEM16A inhibitors: effect in parental YFP-HEK293 cells; shares compounds with ANO1 block; iodide YFP quench, ionomycin; YFP ratio F(max-min)/F0 at 10 µM; 2,300 tested, under 10 active; AID 652233;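 active means yellow fluorescent protein signal ratio exceeding the buffer control mean by over 5 SD of those controls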;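 further: ratio is mean of duplicate wells from kinetic YFP trace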
ClC-1 inh – blocks the rat ClC-1 voltage-dependent chloride channel; CHO ClC-1-YFP, iodide influx fluorescence quench; iodide control reads 0, buffer control 100; shares compounds with ANO1 block; ratio percent, % at 10 µM; 2,300 tested, under 10 active;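 active means duplicate-mean ratio percent above the mean of iodide-only control wells, which defines zero, plus 5 of their SD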;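 further: higher percent means stronger block of ClC-1 iodide influx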
* hit, by the source's call; i = inactive; . = not tested or not shown; ! = repeats disagree.

SMILES	CHT block	CHT PAM	ANO1 activ	ANO1 block	TMEM16A reconf	HEK293 Ca mobil	YFP-HEK293 quench	ClC-1 inh
NC(=N\N=CCc1ccccc1)/C(N)=N/N=CCc1ccccc1	.	.	i	.	.	.	.	.
COCCCNC(=O)/C(C#N)=C/c1c(N2CCN(c3ccccc3)CC2)nc2ccccn2c1=O	i	i	i	i	.	.	.	.
CC1(C)CC(=O)C(CC(=O)NC(=O)NCc2ccccc2)=C(O)C1	i	i	i	100*	i	i	-1.1	-4
CN(CC(=O)Nc1cccc(S(=O)(=O)N2CCCC2)c1)CC(=O)Nc1ccc(Cl)c(C(F)(F)F)c1	i	i	i	25*	i	i	-1.2	-2
Cc1ccc([C@@H]2CC=C(C(=O)O)[C@H](c3ccc(Cl)cc3)N2S(=O)(=O)c2ccc(C)cc2)cc1	i	i	i	25*	16%*	i	-1	-3
COc1ccccc1NC(=O)COc1ccc(/C=N/NC(=O)CSCc2ccc(Cl)cc2)cc1	i	i	i	100*	18%*	i	-1.1	4
O=C(Cc1cccs1)NCCS(=O)(=O)N1CCN(c2cccc(Cl)c2)CC1	i	i	i	i	.	.	.	.
COC(=O)c1cc(OCC(=O)Nc2ccc3c(c2)CCC3)cc(C(=O)OC)c1	.	.	i	.	.	.	.	.
NS(=O)(=O)c1ccc(CCNc2nc(CN3CCOCC3)nc3sc4c(c23)CCC4)cc1	i	i	i	i	.	.	.	.
Cc1ccc(C(=O)NCC(C)NC(=O)c2ccc(C)c(C)c2)cc1C (stereo not given)	i	i	i	i	.	.	.	.
OCCNc1ncnc2c1c(-c1ccccc1)c(-c1ccccc1)n2Cc1ccco1	i	i	i	i	.	.	.	.
COc1ccc(NC(=O)Nc2cccc3c2O[C@@H](CN(C)S(=O)(=O)c2cn(C)cn2)[C@@H](C)CN([C@H](C)CO)C3=O)cc1	.	.	i	.	.	.	.	.
Cc1ccc(-n2nc(C)c(C(=O)Nc3cccc(C(=O)NC4CC4)c3)n2)c(C)c1	.	.	i	.	.	.	.	.
Cc1sc2ncnc(N3CCC(C(=O)N(CC(C)C)c4nc5ccccc5s4)CC3)c2c1C	i	i	i	i	.	.	.	.
COc1cccc(/C=C2\CCC(C3CCCC3)C2=O)c1OC (stereo not given)	i	i	i	25*	18%*	i	-0.98	-8
CN(C)c1ccc(/C=N/O)cc1	i	i	i	i	.	.	.	.
COc1cc(C2c3cc4c(cc3C(OC3OC5COC(c6cccs6)OC5C(O)C3O)C3COC(=O)C23)OCO4)cc(OC)c1O (stereo not given)	i	i	i	25*	i	i	-1.2	-10
COc1ccc(NC(=O)N(C)C[C@H]2Oc3c(NC(=O)C4CCCCC4)cccc3C(=O)N([C@H](C)CO)C[C@@H]2C)cc1	.	.	i	.	.	.	.	.
CCSc1cc(N2CCCC2)nc(-c2ccccc2)n1	i	i	i	i	.	.	.	.
CCOC(=O)Nc1ccc2c(c1)N(C(=O)CN1CCN(C)CC1)c1ccccc1CC2	i	i	i	i	.	.	.	.
CCCOc1ccc(NC(=O)C2CC(=O)N3CCCN=C3S2)cc1 (stereo not given)	i	i	i	25*	i	i	-1.1	-16
CCn1cnc2scc(-c3ccccc3)c2c1=O	i	i	i	100*	i	i	-1.1	-12
CC(C)(C)c1ccc(Oc2ccc(NC(=O)c3ccco3)cn2)cc1	i	i	i	100*	20%*	i	-1.1	-12
Cc1cc(C(=O)CSc2ccc(F)cc2)cc(C)c1OC(=S)N(C)C	i	i	i	100*	i	i	-1.4	-8
CC(=O)Nc1ccc(NC(=O)C(C)OC(=O)CCc2c[nH]c3ccccc23)cc1 (stereo not given)	i	i	i	i	.	.	.	.
SMILES	CHT block	CHT PAM	ANO1 activ	ANO1 block	TMEM16A reconf	HEK293 Ca mobil	YFP-HEK293 quench	ClC-1 inh
COc1cc(OC)c(NC(=S)Nc2cc(Cl)cc(Cl)c2)cc1Cl	i	i	i	100*	18%*	i	-1.1	-34
Cc1ccc(S(=O)(=O)N2[C@@H](c3ccc(F)cc3)C(C(=O)O)=CC[C@H]2c2ccc(Cl)cc2)cc1	i	i	i	25*	i	i	-0.95	-14
O=C1N=C2N(CCN3CCCCC3)c3ccccc3N2/C1=C\c1ccc([N+](=O)[O-])s1	.	.	i	.	.	.	.	.
CCC1c2ccc(C)n2CCN1C(=O)Nc1cc(Cl)ccc1OC (stereo not given)	i	i	i	i	16%*	i	-0.98	-10
c1ccc(CNc2ncnc3ccccc23)cc1	i	i	i	25*!	i	i	-1.2	-17
COc1ccc2cc([C@H](C)C(=O)N(C)Cc3ccccc3N3CCCC3)ccc2c1	i	i	i	i	22%*	i	-0.9	3
O=C(CCN1C(=O)/C(=C\c2ccccc2)SC1=S)N1CCOCC1	i	i	i	i	.	.	.	.
CCOC(=O)C(CCC(=O)O)(CCC(C)C)c1csc(N)n1 (stereo not given)	i	i	i	100*	i	i	-0.97	-14
O=c1c(Cc2ccccc2)c(O)c2cccc3c4c(n1c23)CCCC4	i	i	i	25*	41%*	i	-0.92	-8
CCn1cc(C(=O)NCCOC)c(=O)c2ccc(C)nc21	i	i	i	i	.	.	.	.
Cc1ccc(C(C(=O)NC2CCCCC2)N(C(=O)Cc2c[nH]c3ccccc23)c2ccccc2C)o1 (stereo not given)	i	i	i	i	.	.	.	.
Cn1c(SCC(=O)Nc2ccccc2Oc2ccccc2)nnc1C1CC1	.	.	i	.	.	.	.	.
Cn1c(=O)c(Cc2ccccc2)c(O)c2ccccc21	i	i	i	i	.	.	.	.
CCSc1nnc(NC(=O)CSc2nccn2-c2cccc(C)c2C)s1	i	i	.	25*	i	i	-0.98	-12
Cc1cccc(C)c1OCc1cc(C(=O)N(Cc2c(C)nn(C)c2C)C2CC2)no1	i	i	i	25*	22%*	i	-1.2	-14
O=[N+]([O-])c1ccc(N2N=C(c3ccco3)CC2c2ccccc2)cc1 (stereo not given)	i	i	i	i	27%*	i	-0.81	8
COCCN1CCN(c2cc(-c3ccccc3)nc3cc(-c4cccc(F)c4)nn23)CC1	i	i	i	100*	i	i	-1.1	-9
